Pol iota inh – qHTS for Inhibitors of Polymerase Iota. actives 1% (n = 390,000). Pol iota fluorescent replication assay, 10 min. AID 588590, 2011. DNA polymerase iota (Homo sapiens), Q9UNA4. Potency, µM (highest dose often 115 µM), hits mostly inhibitors
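Pol iota at 10 nM preincubated 15 min with compounds at room temperature; reaction started with fluorescent substrate, 50 nM final. Fluorescence read kinetically at 0 and 10 min; buffer-only wells as negative control.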
FEN1 inhibitor – qHTS Assay for the Inhibitors of Human Flap endonuclease 1 (FEN1); P39748; Recombinant FEN1 flap cleavage, fluorescence, 15 min; Potency, µM (highest dose often 114 µM), most hits filed as inhibitors; actives 0.35% (n = 390,000); AID 588795, 2011; further: nearly all actives have a fitted effect of over 65% in size
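Compounds are tested as a concentration series against 10 nM FEN1; after a 15 min room-temperature preincubation, 50 nM substrate starts cleavage, with plate reads at 0 and 15 min. Normalized responses are fitted by a Hill equation.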
WRN helicase inh – qHTS for Inhibitors of WRN Helicase; AID 651768, 2012; actives 0.46% (n = 360,000); Bifunctional 3'-5' exonuclease/ATP-dependent helicase WRN (Homo sapiens), Q14191; WRN helicase unwinding, fluorescent forked duplex, kinetic; Potency, µM (top dose mostly 114 µM), most hits filed as inhibitors; further: nearly all actives have a fitted effect of over 55% in size
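Screening of the MLSMR collection measured strand separation of a quenched forked DNA duplex (100 nM) by 20 nM WRN with 2 mM ATP, all final. Compounds were preincubated with enzyme 15 min at room temperature.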
Pol kappa inh – qHTS for Inhibitors of Polymerase Kappa. DNA polymerase kappa (Homo sapiens), Q9UBT6. purified Pol kappa, fluorescent DNA synthesis assay, 10 min. Potency, µM (highest dose often 107 µM), most hits filed as inhibitors. actives 0.53% (n = 400,000). AID 588579, 2011
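10 nM Pol kappa was preincubated with compounds for 15 min at room temperature. Reaction started with 50 nM (final) substrate. Fluorescence read kinetically at 0 and 10 min.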
POLB inh – qHTS Assay for Inhibitors of DNA Polymerase Beta; Pol beta primer extension/strand displacement, fluorescence kinetic; P06746; Potency, µM (titrated, usually from 114 µM), hits mostly inhibitors; AID 485314, 2010; actives 1.3% (n = 340,000)
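Reaction started by 50 nM substrate onto compound-treated Pol beta (10 nM, 15 min preincubation, room temperature); plates read at 0 min and 10 min. Normalized concentration-effect data fitted by four-parameter Hill equation.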
Pol eta inh – qHTS for Inhibitors of Polymerase Eta | actives 1.2% (n = 390,000) | recombinant Pol eta, fluorescent DNA replication assay | DNA polymerase eta (Homo sapiens), Q9Y253 | Potency, µM (series often up to 114 µM), actives largely listed as inhibitors
Target sequence (Q9Y253 whole entry, looked up): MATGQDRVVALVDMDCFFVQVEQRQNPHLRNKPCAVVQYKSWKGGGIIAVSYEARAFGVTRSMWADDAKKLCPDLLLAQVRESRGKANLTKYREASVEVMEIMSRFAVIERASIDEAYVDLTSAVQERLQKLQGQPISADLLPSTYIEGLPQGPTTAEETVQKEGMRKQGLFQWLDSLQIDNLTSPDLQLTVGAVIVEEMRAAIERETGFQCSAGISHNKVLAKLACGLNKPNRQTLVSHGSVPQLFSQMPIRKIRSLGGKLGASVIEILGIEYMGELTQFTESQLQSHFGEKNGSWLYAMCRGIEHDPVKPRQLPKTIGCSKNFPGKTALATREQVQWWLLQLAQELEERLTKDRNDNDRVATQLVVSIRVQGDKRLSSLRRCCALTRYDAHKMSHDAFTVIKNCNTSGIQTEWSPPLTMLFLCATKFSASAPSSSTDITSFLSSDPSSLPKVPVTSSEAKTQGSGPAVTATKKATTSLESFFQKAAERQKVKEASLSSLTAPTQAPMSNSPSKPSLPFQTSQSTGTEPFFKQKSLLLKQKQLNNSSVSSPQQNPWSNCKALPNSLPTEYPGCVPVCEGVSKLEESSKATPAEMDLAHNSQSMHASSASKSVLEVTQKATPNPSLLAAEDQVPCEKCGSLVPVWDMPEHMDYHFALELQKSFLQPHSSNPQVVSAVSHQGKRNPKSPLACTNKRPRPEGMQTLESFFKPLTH
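Pol eta at 10 nM preincubated with compounds 15 min at room temperature; reaction started with fluorescent substrate (50 nM final) and read kinetically at 0 and 10 min.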
Large screens that a line does not name were inactive; ! = not confirmed by another sample. An excerpt weighted towards active compounds, which were near 2.4% of everything screened. The call rests on the fitted dose curve; in most records, active means well fitted curve in the direction sought with a large enough effect; inconclusive means small, poorly fitted or top-dose-only effect, or another doubt; inactive means no such curve, though single readings can be large; an effect the other way counts as inactive or inconclusive.

O=C1CC(c2ccccc2)N1c1ccccc1 (configuration not stated)	none
CCCSc1oc(-c2ccco2)nc1S(=O)(=O)c1ccc(Cl)cc1	Pol iota inh inconclusive (no result: WRN helicase inh)
CCOc1ccccc1NC(=O)c1cc(-c2ccncc2)nc2c(Cl)cccc12	POLB inh 16µM
COC(=O)CCC(=O)OC1(C)C(=O)C2=CN(c3ccccc3)C(c3ccc(OC)cc3)=CC2=C(Br)C1=O (configuration not stated)	Pol iota inh inconclusive (no result: POLB inh)
CSCC[C@H](NC(=O)[C@H](CC(C)C)NC(=O)CCNC(=O)[C@@H](NC(=O)[C@H](Cc1ccccc1)NC(=O)[C@H](CO)NC(=O)[C@@H](N)CC(=O)O)C(C)C)C(N)=O	none (no result: Pol iota inh, FEN1 inhibitor, WRN helicase inh, POLB inh, Pol eta inh)
O=c1/c(=C\c2cccn2-c2ccccc2)sc2nc3ccccc3n12	none
Oc1ccccc1/C=N/n1c(-c2ccccc2)n[nH]c1=S	none
O=C(O)COc1ccccc1/C=N/NC(=O)CSc1nc2ccccc2n1Cc1ccccc1Cl	Pol iota inh inconclusive, POLB inh 79µM
O=C(NCc1ccco1)c1ccc(Cl)c(S(=O)(=O)N2CCCC2)c1	Pol iota inh 35µM, Pol eta inh inconclusive (no result: POLB inh)
Cc1cccc(NC(=O)/C=C/c2cccs2)n1	Pol kappa inh inconclusive, POLB inh 50µM
CN(C)c1ccc(C(I)C(I)c2ccnc3ccccc23)cc1 (configuration not stated)	FEN1 inhibitor 79.4µM (no result: WRN helicase inh, POLB inh, Pol eta inh)
COc1ccc(C(=O)Nc2ncnc3nc[nH]c23)cc1	none (no result: WRN helicase inh, POLB inh, Pol eta inh)
COc1ccc(-c2ccc(/C=N/N3C(=O)C4C5C=CC(C6CC56)C4C3=O)o2)c([N+](=O)[O-])c1 (configuration not stated)	POLB inh inconclusive, Pol eta inh inconclusive
CC(=O)N1CCC2(CC1)CN(C(c1ccccc1)c1ccccc1)C2	none (no result: Pol iota inh, FEN1 inhibitor, WRN helicase inh, POLB inh, Pol eta inh)
COc1cccc(CNC(=O)c2cc3c(=O)n(Cc4cccnc4)ccc3nc2C)c1	none (no result: WRN helicase inh)
COc1ccc(N2CC(NC(=O)COc3ccccc3C)CC2=O)cc1OC (configuration not stated)	none (no result: WRN helicase inh)
COc1ccc(-c2onc(C)c2C)cc1S(=O)(=O)N1c2ccccc2CC1C (configuration not stated)	POLB inh inconclusive, Pol eta inh inconclusive (no result: WRN helicase inh)
COc1ccc(NC(=O)COC(=O)c2cc3c(s2)CCC3)cc1	Pol iota inh 32µM, Pol kappa inh inconclusive, Pol eta inh 45µM (no result: POLB inh)
CCc1cc(-c2oncc2-c2ccc(OC)cc2)c(O)cc1OC	none (no result: Pol iota inh, FEN1 inhibitor, WRN helicase inh, POLB inh, Pol eta inh)
Cc1csc(NC(=O)Nc2ccc(Cl)cc2)n1	Pol iota inh inconclusive, POLB inh 28µM, Pol eta inh inconclusive
COc1cc(/C=C2/C(=N)N3N=C(CC(=O)N4CCOCC4)SC3=NC2=O)ccc1OC(C)c1ccccc1 (configuration not stated)	Pol iota inh inconclusive, Pol eta inh inconclusive
CSC1=NSC2=NC(=O)/C(=C/c3coc4ccc(O)cc4c3=O)C(=N)N12	Pol iota inh inconclusive, FEN1 inhibitor 45µM, WRN helicase inh 45µM, Pol kappa inh 40µM, POLB inh 25µM, Pol eta inh 3.2µM
O=[N+]([O-])c1ccc(Nc2nc(NCCN3CCOCC3)nc(Nc3ccc(I)cc3)n2)cc1	none (no result: WRN helicase inh, POLB inh, Pol eta inh)
O=C(c1ccccc1)c1c(O)cc(-c2ccccc2)oc1=O	POLB inh 16µM
CC1(C)Cc2c(C#N)c(N3CCN(C(=O)c4ccccc4)CC3)nc(-c3ccco3)c2CS1	Pol iota inh inconclusive, WRN helicase inh inconclusive, POLB inh 28µM, Pol eta inh 32µM
C=C1C=C(C(F)F)n2ncc(C(=O)N3CCCCC3)c2N1	none (no result: WRN helicase inh, POLB inh, Pol eta inh)
O=C(O)c1ccccc1-n1cccc1C(=O)O	Pol iota inh inconclusive, POLB inh 25µM, Pol eta inh 40µM
CC(C)(C)c1cc(=O)n(-c2ccccc2)[nH]1	Pol iota inh 7.08µM, POLB inh inconclusive, Pol eta inh inconclusive
O=C1CC2(CCCC2)CC(=O)N1CCCCNCC1COc2ccccc2O1 (configuration not stated)	none (no result: Pol iota inh, FEN1 inhibitor, WRN helicase inh, POLB inh, Pol eta inh)
CCOc1cc(/C=C2\SC(=S)N(N3CCOCC3)C2=O)ccc1O	none
CCCCc1nn2c(=O)cc(COC(=O)c3ccc(NC(=O)C4CCCCC4)cc3)nc2s1	none (no result: WRN helicase inh)
COc1cc2nc(CCNCc3ccccc3)nc(NC3CCN(C)CC3)c2cc1OC	FEN1 inhibitor 44.7µM (no result: WRN helicase inh, POLB inh, Pol eta inh)
COc1ccc(CCn2c(NN)nc3c2c(=O)[nH]c(=O)n3C)cc1	Pol iota inh 25.1µM, Pol eta inh 89.1µM
COc1ccc(/C=N/NC(=O)c2ccccc2O)cc1Cn1cc([N+](=O)[O-])cn1	POLB inh 56µM
Cc1ccc(S(=O)(=O)c2ccc([N+](=O)[O-])o2)cc1	Pol iota inh 17.8µM, WRN helicase inh 14.1µM (no result: POLB inh)
O=C(Cn1ncc(Cl)c(Cl)c1=O)N1CCN(Cc2ccccc2)CC1	Pol iota inh 35µM, POLB inh 28µM, Pol eta inh inconclusive
CCCn1c(=O)c2sccc2n2c(CCCC(=O)Nc3cccc(CC)c3)nnc12	none (no result: WRN helicase inh)
O=C(NCc1cccs1)C1CC(c2ccc(Cl)cc2)=NO1 (configuration not stated)	none
COc1cc2c(cc1OC)C(COc1ccc3c(C)cc(=O)oc3c1)N(C(=O)c1cccc(C)c1)CC2 (configuration not stated)	none (no result: WRN helicase inh)
Cc1nn(-c2ccccn2)c2c1-c1nc(N)sc1CC2	Pol iota inh 3.16µM, FEN1 inhibitor inconclusive (no result: WRN helicase inh, POLB inh, Pol eta inh)
CC(=O)c1ccccc1NS(=O)(=O)c1cccc2nsnc12	Pol iota inh 45µM, Pol kappa inh 79µM, POLB inh 25µM, Pol eta inh 50µM
COc1ccc(Br)cc1/C=C(\C(=O)O)c1ccc(S(=O)(=O)N2CCCC2)s1	Pol iota inh inconclusive, WRN helicase inh inconclusive, Pol kappa inh inconclusive, Pol eta inh 22µM (no result: POLB inh)
Cc1cc2cc3c(cc2nc1SCC(=O)N1CCN(C(=O)c2ccco2)CC1)OCO3	Pol iota inh 70.8µM, POLB inh inconclusive
O=C(O)c1cc(-c2ccc(/C=N/N3C(=O)C4C5C=CC(C6CC56)C4C3=O)o2)ccc1Cl (configuration not stated)	POLB inh 40µM, Pol eta inh inconclusive
O=C(O)CP(=O)(O)O	Pol iota inh 13µM!
O=C1c2ccccc2C(=O)N1OS(=O)(=O)c1ccc(F)cc1	none
O=C1NN(c2ccccc2)C(=O)/C1=C/c1coc2ccccc2c1=O	Pol iota inh inconclusive, WRN helicase inh inconclusive, Pol kappa inh inconclusive, Pol eta inh inconclusive
CN(C)c1ccc(C=O)c(O)c1	Pol iota inh 50.1µM, Pol kappa inh inconclusive (no result: WRN helicase inh, POLB inh, Pol eta inh)
CCc1nnc(N/N=C/c2cccs2)n1N	Pol iota inh 22µM
O=C(O)[C@H]1Cc2ccccc2CN1S(=O)(=O)c1ccc(F)cc1	none
CCCCN(CCCC)c1ccc(/C=C2\C=Cc3ccccc32)cc1	none (no result: WRN helicase inh, POLB inh, Pol eta inh)

Source: PubChem (National Center for Advancing Translational Sciences (NCATS))
